This is an account of results in the supplement of paper PMC9262897, “Low-cost anti-mycobacterial drug discovery using engineered E. coli” (Nature Communications, 2022).

Where a name gives a salt, the structure may show the parent alone. ± gives the standard deviation of the averaged measurements.

The subject of one experiment is E. coli TESEC Mtb Alr. The experiment is described as follows: growth (OD600 after 10 h); higher = more growth (less inhibition). The note with it: arabinose 100000 nM; compound 0.1 mM; raw OD600 reference: median of DMSO wells 0.201, cell-free background 0.041. As for the experimental part: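 TESEC Mtb Alr E. coli, or the Alr+ wild-type control, in 384-well plates with Prestwick library compounds at 0.1 mM and 1% DMSO, across arabinose induction levels of 1E3 to 1E7 nM. Growth is read as OD600 after 10 h at 37 °C in triplicate biological replicates.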
As for `Clc1ccc(C(c2ccccc2Cl)C(Cl)Cl)cc1` (stereo not given) [Mitotane], the growth came out at 0.183 ± 0.012.

`Cc1nc2ccccn2c(=O)c1CCN1CCC(C(=O)c2ccc(F)cc2)CC1` [Pirenperone]: the growth was determined as 0.208 ± 0.043. As for `O=c1cc(-c2ccc(O)c(O)c2)oc2cc(O)cc(O)c12` [Luteolin], the growth stood at 0.05233 ± 0.00025. The same measure, in the same setting: the same measure for `CC[N+](C)(C)c1cccc(O)c1` [Edrophonium chloride]: 0.227 ± 0.03; for `CCn1cc(C(=O)O)c(=O)c2cc(F)c(N3CCNC(C)C3)c(F)c21` (stereo not given) [Lomefloxacin hydrochloride]: 0.0417 ± 0.00042.

The same experiment, now with this note: arabinose 1000000 nM; compound 0.1 mM; raw OD600 reference: median of DMSO wells 0.193, cell-free background 0.041.
Regarding `CCCNC(C)(C)COC(=O)c1ccccc1` [Meprylcaine hydrochloride], the growth amounted to 0.215 ± 0.025. On the same count and under the same terms, the same measure for `CN1CCC(=C2c3ccccc3CCc3cccnc32)CC1` [Azatadine maleate]: 0.18 ± 0.0037.

In the case of `CNC(=C[N+](=O)[O-])NCCSCc1csc(CN(C)C)n1` [Nizatidine], the growth is 0.189 ± 0.0052. The same measure, in the same setting: the same measure for `Fc1ccc(C(c2ccc(F)cc2)N2CCN(C/C=C/c3ccccc3)CC2)cc1` [Flunarizine dihydrochloride]: 0.0591 ± 0.0018; for `CC(C(=O)O)c1cccc(C(=O)c2ccccc2)c1` (stereo not given) [Ketoprofen]: 0.191 ± 0.0088. The compound `C1N2CN3CN1CN(C2)C3` [Methenamine] came in with a growth of 0.226 ± 0.0064. The same measure, in the same setting: the same measure for `Cc1c(N(C)CS(=O)(=O)O)c(=O)n(-c2ccccc2)n1C` [Dipyrone]: 0.169 ± 0.0052. The same measure, in the same setting: the same measure for `Cc1onc(-c2ccccc2)c1-c1ccc(S(N)(=O)=O)cc1` [Valdecoxib]: 0.0949 ± 0.0023; for `O=C(C1CCCCC1)N1CC(=O)N2CCc3ccccc3C2C1` (stereo not given) [Praziquantel]: 0.167 ± 0.01. Still for that read-out and setting: the same measure for `Clc1ccc(Cn2c(CN3CCCC3)nc3ccccc32)cc1` [Clemizole hydrochloride]: 0.0465 ± 0.0005; for `O=C(O)c1ccccc1OP(=O)(O)O` [Fosfosal]: 0.198 ± 0.0055; for `COc1ccc(C2CNC(=O)C2)cc1OC1CCCC1` (stereo not given) [Rolipram]: 0.198 ± 0.012.

`CCC1=C(C)CN(C(=O)NCCc2ccc(S(=O)(=O)NC(=O)N[C@H]3CC[C@H](C)CC3)cc2)C1=O` [Glimepiride] had a growth of 0.182 ± 0.004. Turning to `CC(=O)Nc1c(I)c(C(=O)N[C@H]2C(O)O[C@H](CO)[C@@H](O)[C@@H]2O)c(I)c(N(C)C(C)=O)c1I` (stereo not given in full) [Metrizamide], the growth is 0.188 ± 0.0051. On the same count and under the same terms, the same measure for `CN(C(=O)C(Cl)Cl)c1ccc(OC(=O)c2ccco2)cc1` [Diloxanide furoate]: 0.172 ± 0.0079.

For the compound `Cc1c(Cl)cccc1Nc1ccccc1C(=O)O` [Tolfenamic acid], the growth is 0.0424 ± 0.00053. On to `COc1ccc(C(=O)CC(=O)c2ccc(C(C)(C)C)cc2)cc1` [Avobenzone], for which the growth amounted to 0.107 ± 0.033.

`NCc1ccccc1CC(=O)N[C@@H]1C(=O)N2C(C(=O)O)=C(CSc3nnnn3CC(=O)O)CS[C@H]12` [Ceforanide] registered a growth of 0.161 ± 0.0024. The same measure, in the same setting: the same measure for `CN(C)CCCN1c2ccccc2CCc2ccccc21` [Imipramine hydrochloride]: 0.133 ± 0.0058; for `COc1ccc(-c2cc(=O)c3c(O)cc(O[C@@H]4O[C@H](CO[C@@H]5O[C@@H](C)[C@H](O)[C@@H](O)[C@H]5O)[C@@H](O)[C@H](O)[C@H]4O)cc3o2)cc1O` [Diosmin]: 0.192 ± 0.013; for `COC(=O)N/N=C/c1c[n+]([O-])c2ccccc2[n+]1[O-]` [Carbadox]: 0.117 ± 0.0034. Take `N=C(N)NC(=O)c1nc(Cl)c(N)nc1N` [Amiloride hydrochloride dihydrate]: the growth was determined as 0.181 ± 0.0048.

`Nc1nc(Cl)nc2c1ncn2[C@H]1C[C@H](O)[C@@H](CO)O1` [Cladribine]: the growth was found to be 0.0623 ± 0.0011. Same read-out and setting: the same measure for `CO[C@@]1(NC(=O)C2SC(=C(C(N)=O)C(=O)O)S2)C(=O)N2C(C(=O)O)=C(CSc3nnnn3C)CS[C@@H]21` (stereo not given in full) [Cefotetan]: 0.0413 ± 0.00026; for `CC(=O)O[C@H]1C[C@@]2(C)[C@@H](C[C@@H](O)[C@H]3[C@@]4(C)CC[C@@H](O)[C@@H](C)[C@@H]4CC[C@@]32C)/C1=C(\CCC=C(C)C)C(=O)O` [Fusidic acid sodium salt]: 0.0403 ± 0.00017. Still for that read-out and setting: the same measure for `COc1ccc(CN(CCN(C)C)c2ccccn2)cc1` [Pyrilamine maleate]: 0.154 ± 0.0054; for `C#C[C@]1(O)CC[C@H]2[C@@H]3CCC4=Cc5oncc5C[C@]4(C)[C@H]3CC[C@@]21C` [Danazol]: 0.125 ± 0.0017; for `CCN(CC)C(C)CN1c2ccccc2Sc2ccccc21` (stereo not given) [Ethopropazine hydrochloride]: 0.135 ± 0.0087. `CCCNC(C)C(=O)Nc1c(C)csc1C(=O)OC` (stereo not given) [Articaine hydrochloride] gave a growth of 0.162 ± 0.0036.

Turning to `Cc1ccc(Cl)c(Nc2ccccc2C(=O)O)c1Cl` [Meclofenamic acid sodium salt monohydrate], the growth worked out at 0.04353 ± 0.00038.
